Bioassay records from PubChem.
PLK1 PBD block = blocks phosphopeptide binding to human PLK1 polo-box domain; P53350; Plk1 PBD binding of FITC phosphopeptide, fluorescence polarization; Potency, µM, for inactives: max response, negative = inhibition, actives largely listed as inhibitors; hit rate 2.8% among 360,000; AID 720504; also: potency is read from the fitted curve at half-maximal effect; series mostly up to about 57 µM; nearly all actives have a fitted effect of over 65% in size
G9a inh = blocks human histone lysine methyltransferase G9a. Q96KQ7. G9a H3K9 monomethylation, AlphaScreen, 2 h. Potency, µM (top dose mostly 102 µM), for the others: at the top dose activity, negative = inhibition, usual class: inhibitors. hit rate 8.8% among 350,000; also: potency is read from the fitted curve at half-maximal effect; nearly all actives have a fitted effect of over 75% in size
Target sequence (Q96KQ7 913-1193 limits assumed): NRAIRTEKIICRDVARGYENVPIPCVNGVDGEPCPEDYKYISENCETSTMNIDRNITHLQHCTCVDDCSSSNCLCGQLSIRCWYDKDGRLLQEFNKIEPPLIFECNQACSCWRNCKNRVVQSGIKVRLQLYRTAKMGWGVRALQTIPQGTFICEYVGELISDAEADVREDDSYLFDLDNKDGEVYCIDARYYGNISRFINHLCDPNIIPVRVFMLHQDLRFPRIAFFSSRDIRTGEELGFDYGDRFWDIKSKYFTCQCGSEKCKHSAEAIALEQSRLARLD
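Step 1: enzyme (final 20 nM) with compound, 15 min RT. Step 2: substrate peptide 500 nM and SAM 20 uM, 2 h RT. Step 3: anti-H3K9me1 antibody and AlphaScreen beads, 10 min, then plate read.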
MmCpn inh = inhibitors of Methanococcus maripaludis chaperonin TRiC (MmCpn) | Potency, µM (doses to about 76.9 µM), without a hit: top-dose activity, negative = inhibition, usual class: inhibitors | hit rate 0.031% among 330,000 | purified Mm-Cpn ATPase, ADP Transcreener TR-FRET; also: potency is read from the fitted curve at half-maximal effect; nearly all actives have a fitted effect of over 80% in size
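Quantitative HTS used 25 nM Mm-CPN and 10 uM ATP in magnesium/KCl Tris buffer, pH 7.4, with 1 mM DTT. Hydrolysis ran 30 min at 37°C; ADP was read by HTRF.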
VDR inh = inhibitors of human vitamin D receptor; hit rate 0.93% among 400,000; VDR-SRC2-3 peptide fluorescence polarization, 2 h; AID 504847; Potency, µM, inactives show max response, negative = inhibition, actives largely listed as inhibitors; P11473; also: potency is read from the fitted curve at half-maximal effect
Target sequence (P11473 whole entry, looked up): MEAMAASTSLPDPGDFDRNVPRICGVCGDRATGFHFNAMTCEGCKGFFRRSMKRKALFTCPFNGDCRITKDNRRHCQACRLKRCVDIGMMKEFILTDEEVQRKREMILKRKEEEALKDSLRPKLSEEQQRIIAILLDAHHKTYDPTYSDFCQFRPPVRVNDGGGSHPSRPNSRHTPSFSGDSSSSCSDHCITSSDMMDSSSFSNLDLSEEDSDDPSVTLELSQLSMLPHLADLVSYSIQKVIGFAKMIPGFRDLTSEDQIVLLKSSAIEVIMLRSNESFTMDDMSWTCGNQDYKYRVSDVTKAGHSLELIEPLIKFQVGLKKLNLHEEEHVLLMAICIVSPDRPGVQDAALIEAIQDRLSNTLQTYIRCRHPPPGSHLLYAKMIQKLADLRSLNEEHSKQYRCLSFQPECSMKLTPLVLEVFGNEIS
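Measured by FP: displacement of SRC2-3 coactivator peptide from VDR by library compounds, following a two-hour ambient incubation.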
CCT chaperon mod = cytosolic chaperonin activity modulation; hit rate 0.3% among 360,000; AID 651819; activity change, % (concentration not given with the values), hits read low; purified chaperonin ATPase assay, HTRF ADP detection, 30 min; in the data active = activity change below about -30%
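First, chaperonin was dispensed at 40 nM or 20 nM final depending on batch activity. Next, compounds were pinned at 76 uM and ATP added at 10 uM. After 30 min at 37 °C, ADP detection reagents ran 30 min at ambient temperature.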
Sfp inh = inhibitors of Bacillus subtilis Sfp phosphopantetheinyl transferase; Biochemical Sfp PPTase activity, qHTS; hit rate 3.5% among 310,000; Q9F4F7; Potency, µM, inactives show largest response in the series, negative = inhibition, usual class: inhibitors; AID 1490;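 also: the enzyme is Sfp with the accession as filed and its product quenches rhodamine fluorescence; potency is read from the fitted curve at half-maximal effect; 0% = enzyme reaction without inhibitor and -100% = no enzyme wells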
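Fluorescence-quenching assay: 15 nM Sfp-PPTase preincubated 15 min at room temperature with compound, then 5 uM rhodamine-CoA and 12.5 uM BHQ-2-labelled YbbR peptide added. Fluorescence (ex 525/em 598 nm) read at start and after 30 min; difference gives rate.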
The depositor's hits bear a star; ? = inconclusive; · = no result given; [ ] = dose if it differs, or a comment. Sampled rows, rich in hits. Any-hit rate of the full collection: about 10%. Unless noted, calls follow the shape of the dose curve; as a rule, active = well fitted curve in the direction sought with a large enough effect; inconclusive = small, poorly fitted or top-dose-only effect, or another doubt; inactive = no such curve, though single readings can be large; an effect the other way counts as inactive or inconclusive. Unless noted, % is scaled to controls: 0 for no effect and ±100 for the full control effect.

SMILES | PLK1 PBD block | G9a inh | MmCpn inh | VDR inh | CCT chaperon mod | Sfp inh
COc1ccc(CN2CCN(c3ncccn3)CC2)c(OC)c1 | -9% | ? | 1% | 17% | -1 | -10%
Cc1ccc(-n2c(SCC(=O)O)nc3sc4c(c3c2=O)CCCC4)cc1 | -12% | 4% | -4% | 10% | -4 | 21%
O=C(NC1CCN(C(=S)NCCc2ccccc2)CC1)C1CC1 | -14% | 10µM* | 0% | 9% | 0 | ?
Cc1cc(C)cc(NC(=O)C(=O)NCC(c2cccnc2)N2CCc3ccccc3C2)c1 (stereo unspecified) | · | -3%[59 µM] | · | 4% | · | ·
COc1cccc(C(=O)NNC(=O)Cc2csc(N)n2)c1 | -2% | 11% | -1% | 3% | 1 | 56µM*
Cc1ccccc1OCC(=O)NC1=NCCS1 | 2% | 28µM* | -24% | 25% | 1 | 15%
COc1cc(OC)nc(-n2ncc(OC)c(Br)c2=O)n1 | -9% | -7% | -2% | -19% | 0 | 3%
Cc1ccc(C(=O)N2NC(c3ccc(F)cc3)C3C(=O)N(c4ccc(C)c(C)c4)C(=O)C32)cc1 (stereo unspecified) | -17% | 56µM* | -1% | 2% | -2 | 3%
O=C(O)c1cccc(-n2cccc2C=C2C(=O)c3ccccc3C2=O)c1 | ? | 50µM* | 1% | 9% | 2 | -13%
COc1ccc(C2C(C#N)=C(N)Oc3c2c(-c2ccccc2)nn3-c2ccccc2)c(OC)c1OC (stereo unspecified) | -16% | 50µM* | 0% | ? | 2 | -12%
CCC(=O)N(Cc1cc(=O)[nH]c2ccccc12)c1ccccc1C | -2% | 45µM* | -9% | 8% | -2 | -4%
CCc1cccc(NC(=O)CNS(=O)(=O)c2ccc3nc(C)sc3c2)c1 | · | -2%[59 µM] | · | 4% | · | ·
S=c1[nH]c2ccc(Cl)cc2[nH]1 | 11µM* | 1.6µM* | -2% | ? | -1 | -2%
Cc1oc(-c2cccs2)nc1CS(=O)CC(=O)NC1CCCCCC1 (stereo unspecified) | 21µM* | 40µM* | 0% | ? | -1 | -19%
CCOC(=O)c1cccc(NC(=O)c2cnccn2)c1 | -4% | -20%[12.7 µM] | 2% | 10% | -5 | 2%
O=[N+]([O-])c1ccccc1S(=O)(=O)N1CCN(CC2CC3C=CC2C3)CC1 (stereo unspecified) | 3% | 10µM* | -6% | 2% | 0 | -15%
CN(C)CCN(C(=O)c1ccc(C(=O)c2ccccc2)cc1)c1nc2cc3c(cc2s1)OCCO3 | -12% | · | 2% | -8% | 1 | ?
C/C(Cc1ccccc1)=N\NC(=O)c1ccccn1 | 0% | · | -2% | 9% | 2 | 50µM*
CCC(=O)NCc1ccc2[nH]c(C)cc2c1 | -5% | 35µM* | -1% | -8% | -1 | -6%
CCCCCCOc1ccc(C(CC(=O)O)C(N)=O)cc1 (stereo unspecified) | -10% | 0% | -2% | -2% | 0 | 7%
O=C(O)c1[nH]c2ccccc2c1C=NCc1ccccc1Cl | -8% | 56µM* | 1% | -12% | 0 | 15%
COc1ccc(-c2nc3ccccc3nc2-c2ccc(OC)c(OC)c2)cc1OC | -15% | 20µM* | 1% | 5% | -2 | 5%
C#CCCCO/N=C1/C[C@@H](O)[C@@H](O)[C@@H]2[C@@H]3C(=O)N(C[C@@H]4CCCO4)C(=O)[C@H]3CC[C@@H]12 | · | · | · | · | · | 24%
COc1ccc2c(c1)C(=O)[C@H](OC(=O)NCc1ccc3c(c1)OCO3)[C@@H](c1ccc(OC)c(Br)c1)O2 | · | · | · | 3% | · | 5%
CC[C@@H]1CN2CCc3cc(OC)c(OC)cc3[C@@H]2C[C@@H]1C[C@H]1NCCc2cc(OC)c(OC)cc21 | · | · | · | 3% | · | 6%
SMILES | PLK1 PBD block | G9a inh | MmCpn inh | VDR inh | CCT chaperon mod | Sfp inh
CC(C)C(C)(C#N)NC(=O)CSc1nnc(-c2ccncc2)n1Cc1ccccc1 (stereo unspecified) | 21µM* | -8% | 0% | ? | -29 | 11%
COc1ccc(CNC(=O)c2sc3nc4n(c(=O)c3c2C)CCCCC4)cc1 | · | 14µM* | · | -9% | · | ·
Cc1ccc2nc(NCCN)c3ncc(C)n3c2c1 | · | · | · | -10% | · | -1%
N#CCSc1n[nH]c2nc3c(c(=O)n12)C1(CCCCC1)Cc1ccccc1-3 | ? | · | 1% | -12% | -1 | 50µM*
C(=N\Nc1nc(-c2ccccc2)cs1)/c1cccs1 | 30µM* | 14µM* | -1% | 19% | -2 | 8.9µM*
CCOC(=O)c1cc(-c2ccc(OC)cc2)n(CCC(=O)NCCc2ccc(OCC)c(OCC)c2)c1C | · | -28%[59 µM] | · | 23% | · | ·
CCc1cccc(-n2c(=O)c3cccnc3n2CC(=O)Nc2c(C)cc(C)cc2C)c1 | · | 6%[59 µM] | · | -7% | · | ·
N#CCSc1nc2c(cc1C#N)CCCC2 | -13% | 25µM* | -3% | -18% | -1 | ?
O=C1NC(=S)/C(=C\c2ccc(-c3ccccc3Cl)o2)S1 | 13µM* | 10µM* | -5% | -20% | -9 | 50µM*
O=C1CSC(=S)N1/N=C/c1cc(Br)ccc1O | · | 10µM* | 1% | · | · | -15%
Cc1ccc(S(=O)(=O)N2CN(Cc3ccco3)c3nc4ccccc4nc32)cc1C | -13% | 32µM* | -5% | 10% | -4 | 40µM*
COc1ccc(N(CC(=O)Nc2cccc(Cl)c2)S(=O)(=O)c2c(C)[nH]c(=O)[nH]c2=O)cc1 | · | ? | · | -20% | · | ·
Cc1ccc(O)c(C(CC(=O)NCC2(c3ccccc3)CCCC2)c2ccccc2)c1 (stereo unspecified) | · | -30%[59 µM] | · | -5% | · | ·
CCN(CC)c1nn2c(=O)c(C(=O)NCCc3ccc(C)cc3)cnc2s1 | · | 14%[59 µM] | · | 16% | · | ·
CC(=O)c1cc(NC(=O)c2ccc([N+](=O)[O-])cc2)c(=O)oc1C | -9% | 22µM* | 0% | 0% | -1 | 16µM*
COc1ccccc1CNC(=O)c1cc2c(=O)n(Cc3cccs3)ccc2nc1C | · | 16%[59 µM] | · | 4% | · | ·
O=C(NC(=S)Nc1cc(C(F)(F)F)ccc1Cl)c1ccccc1 | -6% | 10%[0.501 µM] | 0% | 14% | 1 | -27%
S=c1[nH]nc(COc2ccccc2)n1-c1ccc(Cl)cc1 | -18% | · | · | -6% | -3 | ·
CN(C)c1ccc(/C=C/c2cccc[n+]2[O-])cc1 | 13% | 50µM* | -11% | -15% | 0 | 8%
CO/N=C(\C(=O)O)c1csc(NN=C(C)C)n1 | -4% | 22µM* | -1% | -12% | 1 | 35µM*
CCOc1ccc(CCNC(=O)CN2C(=O)COc3ccc(S(=O)(=O)N4CCC(C)CC4)cc32)cc1 | · | 10%[59 µM] | · | -14% | · | ·
